Compound activity (PubChem BioAssay)
LDHA inh = blocks human lactate dehydrogenase A | 480,000 compounds, 0.15% hits | activity change, % (values are at about 110 or 230 µM) | AID 1347041 | purified LDHA, NADH/diaphorase-resazurin fluorescence; hits give low values; in the data active means activity change below about -30%; inconclusive means mostly about -25% to -30%;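 further: plate controls were DMSO wells for no effect and wells without enzyme for full effect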
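Remaining NADH was detected by diaphorase (0.133 mg/mL) converting 37 µM resazurin to fluorescent resorufin, read at 0 and 20 minutes. The preceding 5-minute room-temperature reaction used 2 nM LDHA, 0.2 mM sodium pyruvate and 0.06 mM NADH at pH 7.4.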
Gal4-VP16 FLuc = inhibits Gal4-VP16 luciferase reporter, ROR gamma counter-screen. 310,000 compounds, 3.5% hits. Potency, µM (titrated, usually from 53.6 µM), for inactives: at the highest dose activity, negative = inhibition, usual class: inhibitors. Drosophila S2 Gal4-VP16 UAS-luciferase, luminescence, 20 h;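 further: Gal4-VP16 expression switched on by copper sulfate through the metallothionein promoter; potency means the concentration at half of the fitted maximal effect; nearly all actives have a fitted effect of over 50% in size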
TDP1 cell CPT = DT40-hTDP1 cell growth loss with CPT. Potency, µM (highest dose often 46.2 µM), without a hit: at the top dose activity change, negative = growth inhibition, hits mostly inhibitors. 420,000 compounds, 12% hits. chicken DT40 Tdp1-/-;hTDP1 cells + 20 nM CPT, ATP luminescence, 48 h; further: potency means the concentration at half of the fitted maximal effect; nearly all actives have a fitted effect of over 55% in size
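Chicken DT40 Tdp1-/- cells complemented with human TDP1, 400 cells/well, exposed to compounds plus 20 nM camptothecin for at least 48 h at 37 C; viability read as ATP content by CellTiter-Glo luminescence.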
IL-1B inflam inh = blocks inflammasome-driven IL-1 beta release | activity change, % at 57.5 µM | AID 743279 | THP-1 LPS/ATP IL-1B secretion, AlphaLISA, 16 h; hits give low values | 360,000 compounds, 4.7% hits; in the data active means activity change below about -50%; inconclusive means mostly about -30% to -49%
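THP-1 cells pretreated 1 hr with compounds (up to 57.5 uM final), then stimulated with LPS (250 ng/mL final) plus ATP (1.25 mM final); secreted IL-1B measured by AlphaLISA after 16 hr, decreased signal indicating inhibition.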
RORgamma inh = blocks mouse ROR gamma transcriptional activity; P51450; 310,000 compounds, 5.4% hits; Potency, µM (doses to about 53.6 µM), for the others: at the highest dose activity change, negative = inhibition, actives largely listed as inhibitors; Drosophila S2 Gal4-RORgamma UAS-luciferase reporter, 20 h; AID 2551; further: potency means the concentration at half of the fitted maximal effect; nearly all actives have a fitted effect of over 60% in size
Target sequence (P51450 whole entry, looked up, the tested form may be a part): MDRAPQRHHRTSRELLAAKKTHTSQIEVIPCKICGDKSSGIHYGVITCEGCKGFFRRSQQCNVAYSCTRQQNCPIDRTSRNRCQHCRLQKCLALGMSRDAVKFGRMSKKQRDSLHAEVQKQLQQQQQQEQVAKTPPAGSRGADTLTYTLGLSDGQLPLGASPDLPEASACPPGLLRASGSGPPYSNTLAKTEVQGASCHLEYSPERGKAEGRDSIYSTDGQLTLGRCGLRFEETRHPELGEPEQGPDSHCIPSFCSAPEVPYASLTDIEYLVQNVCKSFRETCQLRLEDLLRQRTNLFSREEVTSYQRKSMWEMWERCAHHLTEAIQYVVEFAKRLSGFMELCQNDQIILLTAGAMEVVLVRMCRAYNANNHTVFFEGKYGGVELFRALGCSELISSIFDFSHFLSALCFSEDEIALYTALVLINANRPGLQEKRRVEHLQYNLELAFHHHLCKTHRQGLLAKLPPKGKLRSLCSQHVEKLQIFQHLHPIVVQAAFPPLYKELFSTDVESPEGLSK
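A Gal4/UAS one-hybrid system in insect cells: metallothionein-promoter Gal4–ROR gamma fusion plus Photinus luciferase reporter. Copper sulfate 700 uM final, 20 hr ambient incubation, luminescent detection after 10 min with reagent.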
TDP1 cell noCPT = qHTS for Inhibitors of human tyrosyl-DNA phosphodiesterase 1 (TDP1): qHTS in cells in absence of CPT | DT40 Tdp1-/- hTDP1 cells, no CPT, ATP luminescence, 48 h | Potency, µM (series often up to 46.2 µM), without a hit: top-dose activity change, negative = growth inhibition, most hits filed as inhibitors | 420,000 compounds, 15% hits; further: potency means the concentration at half of the fitted maximal effect; nearly all actives have a fitted effect of over 55% in size
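Chicken DT40 Tdp1-/- cells complemented with human TDP1, screened without camptothecin (DMSO vehicle only), 400 cells/well. Compounds pin-transferred, cells incubated at 37 °C for at least 48 hr. Growth read as ATP-dependent luminescence (CellTiter-Glo, 30 min at RT).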
Active calls of the source: *; ? = inconclusive; nt = no result shown. The list is not random: actives were taken first. Their share in the collection is about 18%. Unless noted, the call rests on the fitted dose curve; in most records, active means well fitted curve in the direction sought with a large enough effect; inconclusive means small, poorly fitted or top-dose-only effect, or another doubt; inactive means no such curve, though single readings can be large; an effect the other way counts as inactive or inconclusive. Unless noted, on the % scale 0 is the no-effect control and ±100 the full control effect.

SMILES	LDHA inh	Gal4-VP16 FLuc	TDP1 cell CPT	IL-1B inflam inh	RORgamma inh	TDP1 cell noCPT
O=C1CSC(c2cccnc2)N1CCc1ccccn1 (stereo unspecified)	-3	11µM*	1%	14	?	-1%
Cc1ccc2c(C)c(CCC(=O)N(C)c3ccccc3)c(=O)oc2c1	10	nt	nt	nt	nt	nt
Cc1cccc(OCCCc2c(C)n[nH]c2C)c1	-5	-1%	-29%	6	11µM*	-16%
O=C(Nc1cccc(-c2cccc(F)c2)c1)C1CCN(Cc2ccco2)CC1	-2	?	?	-18	-22%	?
CCc1ccc(CNC(=O)C2CCN(c3nnc(-n4c(C)ccc4C)s3)CC2)cc1	-5	nt	?	nt	nt	8.2µM*
CC(=O)[C@H]1CC[C@@H](c2ccccc2)N(S(=O)(=O)c2ccc(C)cc2)C1	0	nt	?	7	nt	?
CCOC(=O)COc1nc(C)c2c(c1C#N)CCCC2	-4	nt	nt	nt	nt	nt
O=C(CCC(=O)c1ccc(F)cc1)OCC(=O)c1ccc([N+](=O)[O-])cc1	7	nt	nt	nt	nt	nt
CCOC1=C2CN(S(=O)(=O)c3ccc(C)cc3)[C@H](c3cccc4ccccc34)C[C@H]2C(C#N)(C#N)C(C#N)(C#N)C1	-6	nt	4.1µM*	-26	nt	5.8µM*
CC(C)N1CCc2c(C#N)c(NCc3ccccc3)n3cnnc3c2C1	0	nt	nt	nt	nt	nt
Fc1ccccc1C1c2cccn2CCN1C(=S)Nc1cccc(Br)c1 (stereo unspecified)	0	?	-2%	0	13µM*	16%
COc1cc(NC(=O)c2cccs2)ccc1NC(=O)c1cc2ccccc2o1	1	-8%	?	-13	4%	12µM*
CCOc1ccc(NC(C(=O)Nc2cccc(C(C)=O)c2)c2ccccc2)cc1 (stereo unspecified)	6	27%	15µM*	0	?	15µM*
O=C(OCCCc1ccccc1)c1cccnc1	3	nt	nt	nt	nt	nt
O=C(CC1C[C@H](C(=O)N2CCOCC2)[C@@]2(CCC3CCCC3)c3[nH]c4ccccc4c3CCN2C1=O)NCCN1CCOCC1 (stereo partly specified)	-4	nt	?	-15	nt	?
CCc1ccc(CNCc2c(C(=O)O)n(Cc3cccc(F)c3)c3cc(OC)ccc23)cc1	-2	nt	23µM*	nt	nt	21µM*
COC(=O)c1cc(NC(=O)c2ccc(-c3ccc(Cl)cc3Cl)o2)cc(C(=O)OC)c1	1	nt	-3%	nt	nt	-21%
COc1cc(CN2CCN(Cc3c[nH]c4ccccc34)CC2CCO)cc(OC)c1 (stereo unspecified)	-6	-5%	13µM*	-23	-4%	?
CCCCc1ccc2nc(NC(=O)c3ccc(F)cc3)sc2c1	-3	nt	nt	nt	nt	nt
O=[N+]([O-])c1cc(C(F)(F)F)ccc1NCCc1c[nH]c2ccc(O)cc12	8	?	?	-19	39%	?
Cc1cccc(C(=O)NC(Nc2cccc3ccccc23)C(Cl)(Cl)Cl)c1 (stereo unspecified)	19	nt	nt	nt	nt	nt
O=C(Cc1ccccc1Cl)NC1CCC(c2ccccc2)CC1 (stereo unspecified)	7	nt	nt	nt	nt	nt
O=C(Cc1ccccc1Cl)N1CC=C(c2c[nH]c3ncccc23)CC1	8	nt	nt	nt	nt	nt
CCN(CC(=O)NC(C)C)Cc1nc2c(Br)cc(Br)cc2c(=O)[nH]1	0	7.1µM*	-24%	30	2.2µM*	?
C[C@@H]1ON(C)[C@H]2C[C@H]3c4[nH]c5ccc(-c6ccc7c(c6)OCO7)cc5c4CCN3C[C@@H]12	3	nt	?	-20	nt	21µM*
